# Calls of active or inactive are those of the source. Unless noted, no rule for the calls is given here.
# Columns and labels:
# [1] = test system: Wnt5a (protein binding on small-molecule microarray); experiment: Wnt5a binders on small-molecule microarray, primary screen, biophysical, 635/667 nm fluorescence (AID 1142); settings: 635 nm fluorescence, higher = more signal;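 also: fluorescence read at 667 nm with signal to noise per printed feature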
# [2] = cell viability in Huh7 cells, primary screen, cytotoxicity control for HCV replication inhibitor project, CellTiter-Glo luminescence, basal, 48 h (AID 1143); settings: Huh7 HCV replicon, higher = more signal, called active from +8 up or from −8 down;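 also: Huh7 hepatoma cells carrying a hepatitis C replication reporter with no stimulus; test concentration not given here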
# [3] = P. aeruginosa biofilm formation inhibitors, primary screen, PAO1 strain, BacTiter-Glo luminescence, LB-PBS (AID 1144); settings: 12 h, higher = more signal
# [4] = CREB reporter modulators without forskolin, primary screen, cell-based, PC12, CRE-LacZ reporter, unstimulated (AID 1145); settings: no forskolin, luminescence, 4.5 h, higher = more signal, called active from +8 up or from −8 down
# [5] = CREB reporter modulators under forskolin, primary screen, cell-based, PC12, CRE-LacZ reporter, forskolin-stimulated (AID 1146); settings: luminescence, 4.5 h, higher = more signal, called active from +8 up or from −8 down;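 also: PC12 cells with 6xCRE LacZ reporter stimulated by forskolin 10 µM; beta-galactosidase reporter signal reflecting CREB driven transcription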
# [6] = molecular target: Streptavidin (Streptomyces avidinii) (UniProt P22629); experiment: streptavidin binders on small-molecule microarray, primary screen, artefact control for SMM compound annotation, biophysical, 635/667 nm fluorescence (AID 1147); settings: streptavidin binding, higher = more signal;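 also: signal reflects streptavidin binding to arrayed compounds as a control protein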
# Streptavidin (Streptomyces avidinii), sequence (P22629 whole entry, looked up): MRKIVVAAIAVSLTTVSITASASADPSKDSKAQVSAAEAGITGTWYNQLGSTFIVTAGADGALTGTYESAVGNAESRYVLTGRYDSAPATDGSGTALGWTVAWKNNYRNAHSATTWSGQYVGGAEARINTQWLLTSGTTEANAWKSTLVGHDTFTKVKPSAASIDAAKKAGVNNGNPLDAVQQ
# [7] = small-molecule binders of probe aInhba, primary screen, biochemical, small-molecule microarray, 635/667 nm fluorescence (AID 1148); settings: higher = more signal;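 also: score merges 667nm spot fluorescence with signal-to-noise for antibody binding to printed compounds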
# Torsin-1A (Homo sapiens) [8] = molecular target: Torsin-1A (Homo sapiens) (UniProt O14656); experiment: torsin A binders from cell lysate, primary screen, small-molecule microarray, wild-type, 635/667 nm (AID 1149); settings: COS7 hTOR1A-WT lysate, 635 nm fluorescence, higher = more signal
# Torsin-1A (Homo sapiens), sequence (O14656 whole entry, looked up): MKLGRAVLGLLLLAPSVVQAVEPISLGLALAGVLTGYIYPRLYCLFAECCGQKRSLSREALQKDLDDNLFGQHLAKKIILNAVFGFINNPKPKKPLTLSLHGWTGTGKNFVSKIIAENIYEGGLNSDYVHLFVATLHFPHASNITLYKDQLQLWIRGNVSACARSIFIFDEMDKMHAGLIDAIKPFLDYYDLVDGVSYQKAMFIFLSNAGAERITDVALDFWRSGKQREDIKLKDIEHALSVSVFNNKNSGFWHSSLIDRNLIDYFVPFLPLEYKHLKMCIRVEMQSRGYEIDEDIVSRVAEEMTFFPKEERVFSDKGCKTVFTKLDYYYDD
# Torsin-1A (Homo sapiens) [9] = molecular target: Torsin-1A (Homo sapiens) (UniProt O14656); experiment: small-molecule binders of mutant TOR1A in lysate, primary screen, cell lysate, small-molecule microarray, COS7 lysate, 635/667 nm fluorescence (AID 1150); settings: COS7 hTOR1A mutant lysate, 635 nm fluorescence, higher = more signal;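 also: score pools 667 nm emission and signal to noise measuring lysate protein binding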
# [10] = test system: Sonic hedgehog protein (Shh); experiment: small-molecule binders of Shh protein, primary screen, biochemical, small-molecule microarray, 635/667 nm fluorescence (AID 1151); settings: small-molecule microarray binding, 635 nm fluorescence; higher = more signal;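 also: Shh protein binding to compounds spotted on small-molecule microarray slides; score combines spot fluorescence intensity with signal-to-noise across triplicate slides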
# [11] = E. coli DRC41 culture turbidity changes, primary screen, E. coli filamentation inducer project, strain DRC41, OD650, 48 h (AID 1152);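 also: E. coli MC1000 strain DRC41 lacking acrAB efflux pump and sulA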; settings: E. coli DRC41 (acrAB sulA), higher = more signal, called active from +8 up or from −8 down
# [12] = small-molecule binders of probe aLefty1, primary screen, biochemical, small-molecule microarray, 635/667 nm fluorescence (AID 1153); settings: higher = more signal;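 also: score merges spot fluorescence with signal-to-noise ratio from the scanned slide images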
# [13] = PSAC antagonists in infected red cells, primary screen, cell-based, P. falciparum Indochina, OD700, 1 h (AID 1154); settings: P. falciparum Indochina infected RBC osmotic lysis, higher = more signal, called active from +8 up or from −8 down
# [14] = PSAC antagonists in infected red cells, primary screen, cell-based, P. falciparum Indochina, OD700, 2 h (AID 1155);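 also: lysis reports solute entry through the parasite surface anion channel PSAC; channel blockers reduce lysis of infected cells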; settings: P. falciparum Indochina infected erythrocytes, osmotic lysis OD700; higher = more signal, called active from +8 up or from −8 down
# [15] = osmotic lysis modulators in infected erythrocytes, primary screen, PSAC antagonist project, cell-based, P. falciparum Indochina, OD700, 3 h (AID 1156); settings: higher = more signal, called active from +8 up or from −8 down
# [16] = PSAC antagonists in infected red cells, primary screen, cell-based, P. falciparum Indochina, OD700, 18 h (AID 1157); settings: P. falciparum Indochina infected erythrocytes, osmotic lysis OD700, 18 h; higher = more signal, called active from +8 up or from −8 down
# [17] = modulators of S6 phosphorylation in cells, primary screen, cell-based, A549, cytoblot, luminescence, serum-stimulated (AID 1158); settings: A549 phospho-S6 cytoblot, 5 h, higher = more signal;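 also: serum-stimulated A549 lung adenocarcinoma cells; signal is phosphorylated S6 detected by cytoblot immunostaining with HRP secondary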
# [18] = molecular target: NADPH oxidase 2 (Homo sapiens) (UniProt P04839); experiment: NOX2-dependent H2O2 signal modulators, primary screen, NOX inhibitor project, cell-based, HEK293-NOX2, PMA-stimulated, Amplex Red fluorescence (AID 1159); settings: 45 min, higher = more signal, called active from +8 up or from −8 down; also: test concentration not given here
# NADPH oxidase 2 (Homo sapiens), sequence (P04839 whole entry, looked up): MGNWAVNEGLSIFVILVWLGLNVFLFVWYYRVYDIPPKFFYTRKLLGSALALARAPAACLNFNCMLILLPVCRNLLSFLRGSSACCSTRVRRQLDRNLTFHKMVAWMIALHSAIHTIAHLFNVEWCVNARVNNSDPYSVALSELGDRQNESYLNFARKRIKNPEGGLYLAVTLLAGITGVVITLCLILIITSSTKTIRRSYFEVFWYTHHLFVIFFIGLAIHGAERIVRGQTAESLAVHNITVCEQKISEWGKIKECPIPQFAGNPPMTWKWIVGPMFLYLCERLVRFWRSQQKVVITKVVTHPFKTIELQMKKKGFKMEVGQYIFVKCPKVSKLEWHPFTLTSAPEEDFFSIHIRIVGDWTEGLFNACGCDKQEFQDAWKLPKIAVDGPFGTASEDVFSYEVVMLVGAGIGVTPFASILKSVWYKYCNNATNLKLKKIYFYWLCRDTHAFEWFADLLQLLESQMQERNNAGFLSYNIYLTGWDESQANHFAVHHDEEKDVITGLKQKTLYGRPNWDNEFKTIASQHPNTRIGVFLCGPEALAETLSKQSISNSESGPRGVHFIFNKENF
# [19] = molecular target: NADPH oxidase 4 (Homo sapiens) (UniProt Q9NPH5); experiment: NOX4-dependent H2O2 signal modulators, primary screen, NOX inhibitor project, cell-based, HEK293-NOX4, tetracycline-induced, Amplex Red fluorescence (AID 1160); settings: 45 min, higher = more signal, called active from +8 up or from −8 down
# NADPH oxidase 4 (Homo sapiens), sequence (Q9NPH5 whole entry, looked up): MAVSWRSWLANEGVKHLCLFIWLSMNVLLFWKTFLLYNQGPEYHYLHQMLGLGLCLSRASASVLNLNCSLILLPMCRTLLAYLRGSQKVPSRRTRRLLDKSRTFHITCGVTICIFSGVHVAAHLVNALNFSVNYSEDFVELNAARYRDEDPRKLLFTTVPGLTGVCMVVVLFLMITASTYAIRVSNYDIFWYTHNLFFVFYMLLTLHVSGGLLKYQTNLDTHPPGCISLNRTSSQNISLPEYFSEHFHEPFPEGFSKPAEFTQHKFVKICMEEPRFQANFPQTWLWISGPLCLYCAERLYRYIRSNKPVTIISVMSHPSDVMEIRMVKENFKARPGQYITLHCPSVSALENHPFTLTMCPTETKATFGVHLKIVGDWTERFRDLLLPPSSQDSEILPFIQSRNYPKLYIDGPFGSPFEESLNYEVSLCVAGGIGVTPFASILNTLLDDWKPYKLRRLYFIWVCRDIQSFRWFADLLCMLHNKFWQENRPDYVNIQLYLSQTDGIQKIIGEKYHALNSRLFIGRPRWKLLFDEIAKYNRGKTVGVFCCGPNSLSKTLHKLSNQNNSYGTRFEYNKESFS
# [20] = molecular target: NADPH oxidase 5 (Homo sapiens) (UniProt Q96PH1); experiment: NOX5-dependent H2O2 signal modulators, primary screen, NOX inhibitor project, cell-based, HEK293-NOX5, Amplex Red fluorescence (AID 1161); settings: HEK293-NOX5, ionomycin, 45 min, higher = more signal
# NADPH oxidase 5 (Homo sapiens), sequence (Q96PH1 whole entry, looked up): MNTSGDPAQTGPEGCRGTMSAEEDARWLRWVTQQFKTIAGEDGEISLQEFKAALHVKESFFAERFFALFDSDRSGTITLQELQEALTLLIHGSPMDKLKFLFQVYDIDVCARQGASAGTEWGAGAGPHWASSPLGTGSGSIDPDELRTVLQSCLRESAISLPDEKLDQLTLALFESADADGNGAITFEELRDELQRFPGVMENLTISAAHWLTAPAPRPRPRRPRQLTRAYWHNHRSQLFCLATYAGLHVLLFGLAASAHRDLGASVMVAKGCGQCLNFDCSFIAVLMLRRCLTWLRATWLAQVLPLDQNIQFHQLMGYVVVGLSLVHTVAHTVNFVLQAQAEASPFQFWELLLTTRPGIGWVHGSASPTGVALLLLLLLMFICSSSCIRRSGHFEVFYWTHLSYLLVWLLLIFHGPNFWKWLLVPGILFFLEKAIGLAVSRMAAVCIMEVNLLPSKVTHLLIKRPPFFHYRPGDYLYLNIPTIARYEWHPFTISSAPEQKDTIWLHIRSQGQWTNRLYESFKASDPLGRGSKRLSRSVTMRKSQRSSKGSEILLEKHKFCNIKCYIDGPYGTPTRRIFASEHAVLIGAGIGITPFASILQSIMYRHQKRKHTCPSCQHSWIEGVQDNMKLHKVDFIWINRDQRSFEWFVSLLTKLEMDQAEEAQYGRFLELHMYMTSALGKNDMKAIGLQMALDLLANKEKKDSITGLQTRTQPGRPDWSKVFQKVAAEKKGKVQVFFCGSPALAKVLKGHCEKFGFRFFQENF
SMILES,composite z-score [1],z-score [2],z-score [3],z-score [4],z-score [5],composite z-score [6],composite z-score [7],composite z-score (Torsin-1A (Homo sapiens) [8]),composite z-score (Torsin-1A (Homo sapiens) [9]),composite z-score [10],z-score [11],composite z-score [12],z-score [13],z-score [14],z-score [15],z-score [16],z-score [17],z-score [18],z-score [19],z-score [20]
COC(=O)C1=CC(CCCO)=CC(C)N(Cc2cccc(OC(F)(F)F)c2)C=C1C(=O)OC (stereo not given),0.145,-1.07 (inactive),-0.117 (inactive),-0.168 (inactive),0.308 (inactive),0.747,-0.001,-0.148,0.47,-0.681,-0.0692 (inactive),0.248,2.3 (inactive),0.192 (inactive),0.983 (inactive),0.5 (inactive),-0.334,0.159 (inactive),-0.317 (inactive),0.859
COc1ccc(C(=O)Nc2cccc(CN3C(=O)[C@]4(O[C@H](CCn5cc([C@H](O)c6ccccc6)nn5)[C@@H]([Si](C)(C)c5ccc(OC)cc5)[C@@H]4C)c4ccccc43)c2)cc1,0.194,-7.81 (inactive),-0.568 (inactive),-0.36 (inactive),-0.413 (inactive),0.192,-0.183,0.0107,0.205,1.69,0.959 (inactive),0.051,1.23 (inactive),0.0918 (inactive),1.82 (inactive),-0.209 (inactive),0.871,-0.498 (inactive),0.245 (inactive),-0.305
C[C@@]12COC[C@]13C=C(Br)[C@H](C2)[C@@]1(CO1)C3=O,-0.329,0.603 (inactive),0.708 (inactive),0.769 (inactive),1.51 (inactive),-0.875,-0.0966,-1.76,-0.55,-0.3,-0.745 (inactive),-0.0003,-0.526 (inactive),-0.0824 (inactive),-0.347 (inactive),-0.161 (inactive),-0.788,0.51 (inactive),0.527 (inactive),0.119
COc1ccc(NC(=O)O[C@H]2[C@@H]3OC(=O)[C@H](Cc4cccc(Br)c4)C/C=C/C[C@@H](Cc4cccc(Br)c4)C(=O)O[C@H]3[C@@H](OC)O[C@@H]2CO)cc1,0.232,-0.878 (inactive),0.388 (inactive),0.753 (inactive),-0.686 (inactive),0.328,0.318,0.344,1.34,0.597,0.446 (inactive),0.358,0.469 (inactive),-0.173 (inactive),-0.284 (inactive),0.434 (inactive),0.353,-1.73 (inactive),-1.21 (inactive),-1.64
COC(=O)[C@@]1(Cc2ccc(F)cc2)[C@H]2c3cc(C(=O)N(C)C)n(Cc4ccc(O)c(OC)c4)c3C[C@H]2CN1C(=O)c1ccccc1,0.128,-2.65 (inactive),-1.24 (inactive),0.387 (inactive),0.0711 (inactive),0.575,-0.108,0.198,0.484,-0.556,-1.45 (inactive),0.681,3.77 (inactive),-0.164 (inactive),1.74 (inactive),-1.74 (inactive),2,-2.68 (inactive),-5.32 (inactive),-1.16
COc1ccc(C(O)C2C=CC3C(=O)N(c4ccccc4)C(=O)C3N2Nc2ccccc2)cc1 (stereo not given),0.256,-0.0351 (inactive),-0.0851 (inactive),0.426 (inactive),-0.356 (inactive),0.571,0.105,-0.109,0.692,0.393,-1.04 (inactive),0.411,10.9 (active),2.15 (inactive),0.332 (inactive),1.27 (inactive),-1.44,-2.06 (inactive),-3.23 (inactive),-2.84
Cc1ccc(S[C@]2(C(=O)NCc3ccccc3)CC(=O)N(Cc3cc(C(F)(F)F)cc(C(F)(F)F)c3)[C@@H]2c2ccc(CO)cc2I)cc1,-0.309,-1.24 (inactive),-0.314 (inactive),0.479 (inactive),0.279 (inactive),-0.649,-0.0523,-0.199,-0.298,-0.757,1.66 (inactive),0.0903,3.13 (inactive),0.769 (inactive),-0.0654 (inactive),0.598 (inactive),0.209,1.69 (inactive),-1.24 (inactive),1.28
Cc1ccc([C@H]2C(C(=O)O)=C[C@@H](C(C)(C)C)N2S(=O)(=O)c2ccc(C)cc2)cc1,0.285,-0.117 (inactive),0.62 (inactive),-0.312 (inactive),0.134 (inactive),1.54,0.271,0.0948,0.465,0.347,-1.18 (inactive),0.141,0.212 (inactive),0.934 (inactive),-0.627 (inactive),0.585 (inactive),-0.213,0.96 (inactive),-2.84 (inactive),-0.357
COCCCNC(=O)[C@@]1(c2ccc([N+](=O)[O-])cc2)CC(=O)N(CC23CC4CC(CC(C4)C2)C3)[C@@H]1c1ccc(CO)cc1I,0.582,-5.26 (inactive),0.142 (inactive),-0.825 (inactive),0.372 (inactive),-0.414,0.0906,0.676,0.0661,0.636,-0.355 (inactive),0.082,24 (active),8.65 (active),2.5 (inactive),2.31 (inactive),-0.0623,2.08 (inactive),-1.02 (inactive),-0.233

# — PubChem BioAssay
